Measured values taken from PubChem BioAssay (NCATS).
Records with an inconclusive call do not appear. Calls follow the shape of the dose curve; as a rule, active = well fitted curve in either direction with a large enough effect (not every such curve was filed as active); inconclusive = small, poorly fitted or top-dose-only effect, or another doubt; inactive = flat fitted curve, though single readings scatter.

experiment: NFAT Signaling Pathway (AID 444); settings: Jurkat NFAT-bla M1, carbachol, beta-lactamase ratio, 5 h; at 17.2 µM (top of the series) unless noted
Excerpt: NCGC Assay Overview: The nuclear factor of activated T cells (NFAT) family of transcription factors has been found primarily in most immune system cells and some other non-immune cells. NFAT plays the immunomodulatory role, primarily in T-cell activation and differentiation. NFAT target genes are also involved in the regulation of apoptosis and differentiation in non-immune cell types. The NFAT sequence was engineered to the upstream of the ?-lactamase reporter gene and transfected into Jurkat cells with co-transfection of muscarinic receptor1 [provided by Invitrogen Corp]. When an extracellular stimulus, such as carbachol, binds to the GPCR M1 receptor, it stimulates a signaling cascade that activates NFAT response element and ?-lactamase expression by phosphorylating the NFAT binding protein. This cell based ?-lactamase reporter gene assay can accurately monitor any changes occurring along the NFAT pathway, and can be used for screening small molecule inhibitor or activator upon activation by carbachol EC50 concentration. A small molecular library were screened in a titration series resulting in AC50s (can be either IC50s or EC50s).
NCGC Assay Protocol Summary: The cells were prepared in RPMI 1640 medium containing 0.1% dialyzed FBS and 25 mM HEPES at 1.6 x 10^6cell/ml. The assay was performed in 1536-well plate format as follows: 5 ul of cell preparation 23 nl of compounds 1ul of carbachol (final concentration 1 uM) Briefly centrifuge the plates and incubate at 37 °C for 5 hours 1 ul of CCF4 dye mixture Incubate the plates at RT for 1 hour Read the plate in EnVision plate reader (Ex= 405nm, and Em1=460nm and Em2=530nm). The %Activity was determined from the ratio of 460nm/530nm. Data normalization and AC50 calculations were accomplished using GeneData software.
% is scaled to controls: 0 for no effect and ±100 for the full control effect.

Activity change, negative = inhibition, inactive:
CCC1(C)Cc2ccccc2-c2nc(NCCO)n(-c3ccccc3)c(=O)c21 (stereo not given) 6.29%, O=C1NC2c3ccccc3C(=O)N2c2c1cnn2-c1ccccc1 (stereo not given) -1.9%, C/C(NC(=O)c1cccs1)=C1\C(=O)C[C@@H]2[C@H]1C2(C)C -25.4%, CCOC(=O)c1c(C)[nH]c(/C(C)=N/O)c1C 3.09%, Cc1ccc(C2C(C(=O)c3cc4ccccc4o3)=C(O)C(=O)N2CCCN(C)C)cc1 (stereo not given) -2.86%, CC(=O)Nc1ccc(Oc2ccc3nc(C)[nH]c3c2)cc1 0.827%, CSC1=C(C#N)C(c2ccc(C)s2)CC(=O)N1 (stereo not given) -2.53%, COC(=O)c1cc(Br)c(=O)n(Cc2cccnc2)c1 10.7%, C=CCn1c(N)c(C(=O)OC(C)(C)C)c2nc3ccccc3nc21 3.64%, Clc1ccc(-n2ncc3c(NCc4ccccn4)ncnc32)cc1 -18.5%, CC(C)(C#N)C(C)(C)c1nn[nH]n1 0.881%, CN1C[C@@H](C(=O)N[C@]2(C)O[C@]3(O)[C@H]4CCCN4C(=O)[C@H](Cc4ccccc4)N3C2=O)C[C@H]2c3cccc4[nH]cc(c34)C[C@@H]21 -15.6% [at 38 µM], CCC(=O)N[C@@H]1CC(C(C)(C)NC(=O)CC)CC=C1C (stereo not given in full) 6.85%, CC1N(O)C(c2ccc(Cl)cc2Cl)N(O)C1(C)C (stereo not given) -14.6%, O=c1[nH]c2sc3c(c2c(=O)n1Cc1ccccc1)CCC3 16.2%, Cc1cc(C(F)(F)F)c(C#N)c(SCC(=O)NC2CC2)n1 -9.19%, O=C(Nc1nnc(SCc2ccccc2F)s1)c1ccco1 11.2%, Oc1c(C=NCc2ccncc2)sc2ccccc12 -6.22%, CCCCC(C(=O)O)C(C)CC(=O)Nc1cccc(C(=O)O)c1 (stereo not given) -0.782%, CC(=O)c1cc2c(=O)c3ccccc3oc2nc1C -16.9%, Cn1c(=O)[nH]c2cc(Cl)cnc21 3.47%, Cc1cccc(NC(=O)c2cc(N3CCOCC3)nc3ccccc23)c1 28.7%, O=c1[nH]cnc2cc(-c3ccccc3)sc12 3.27%, COc1ccccc1C1CC(c2ccc(Cl)cc2)Nc2nc(N)nn21 (stereo not given) 22.1%, COc1cc(N2C(=O)CSC23C(=O)Nc2ccccc23)cc(OC)c1OC (stereo not given) 18.9%, CC1CCc2cc(F)cc3c(O)c(C(=O)Nc4cnccn4)c(=O)n1c23 (stereo not given) 19.5%, N#CC(C(=O)Nc1ccc(Cl)c(Cl)c1)=C1Nc2ccccc2N1 -3.6%, CC(C)CC(=O)Nc1ncnc2c1C(=O)CC(C)(C)C2 -2.65%, COCCOC(=O)c1c(C)nc(SCC(=O)Nc2ccc(OC)cc2)c(C#N)c1-c1ccco1 -14.8%, O=C(c1cc(N2CCCCC2)nc2ccccc12)N1CCOCC1 -13.8%, CCOC(=O)c1c(-c2cccs2)csc1NC(=O)CCCC(=O)O -2.47%, Nc1[nH]nc2nc(NCc3ccccc3)c3c(c12)CCN(Cc1ccccc1)C3 0.244%, CC1(C)Nc2ccc(O)cc2-c2c1ssc2=S 19.6%, CCC1SC(N)=NC1=O (stereo not given) -3.13%, CC(=O)C1=C(O)C(=O)N(Cc2cccnc2)C1c1ccccc1Cl (stereo not given) 3.26%, Cc1cc(OCCN2CCOCC2)nc2ccccc12 23.5%, O=S(=O)(N[C@@H]1C[C@H]2CC[C@@H]1C2)c1cccs1 -11.3%, CC(=O)N/C(=N/c1nc(C)cc(C)n1)Nc1ccc(NC(C)=O)cc1 -3.91%, CCNC(=O)COn1c(SCC(=O)NCC)nc2ccccc2c1=O 9.09%, c1ccc(-c2nn3c(C4CCCCC4)nnc3s2)cc1 -5.79%
